Results published in PubChem BioAssay AID1159580 (chemical genetic matrix, 2015).
Hit rate of the full screen: of about 5,500 compounds, about 2,000 (36%) were called active. Another 18% or so got no clear call; they are omitted. Cut-off read from the data, not from the text of the source: active = normalized growth mostly below about 0.91 (no sharp cut-off); inconclusive = no clear call, values can overlap the other calls; inactive = mostly above about 0.92. The list shows a part of the results.

Assay: chemical genetic growth profiling, strain panel (AID 1159580);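 note: tested at 20 µM; growth read once vehicle control cultures reached saturation at 30 °C; 1 = growth at the plate median or of vehicle wells; lower values mean less growth of the strain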
Conditions: growth OD

Measured: normalized growth

NC(=O)c1cc[n+](CC2=C(C(=O)O)N3C(=O)C(NC(=O)C(c4ccccc4)S(=O)(=O)[O-])C3SC2)cc1 (stereo not given)
inactive: S. cerevisiae deletion strains, locus YJR066W, strain TOR1, active compounds read low 1 | S. cerevisiae deletion strains, locus YKL009W, strain mrt4, active compounds read low 0.991 | S. cerevisiae deletion strains, locus YKL068W, active compounds read low 0.992 | S. cerevisiae deletion strains, locus YKL085W, strain MDH1 (second series), active compounds read low 0.987 | S. cerevisiae deletion strains, locus YKL085W, strain MDH1, active compounds read low 0.987 | S. cerevisiae deletion strains, locus YKL160W, strain elf1, active compounds read low 0.967 | S. cerevisiae deletion strains, locus YKL190W, strain CNB1, active compounds read low 0.996 | S. cerevisiae deletion strains, locus YKR001C, strain vps1, active compounds read low 0.993 | S. cerevisiae deletion strains, locus YKR026C, strain gcn3, active compounds read low 0.96 | S. cerevisiae deletion strains, locus YKR091W, strain srl3, active compounds read low 1.01 | S. cerevisiae deletion strains, locus YLL001W, strain dnm1, active compounds read low 0.961 | S. cerevisiae deletion strains, locus YLL026W, active compounds read low 0.999 | S. cerevisiae deletion strains, locus YLL041C, strain sdh2, active compounds read low 0.978 | S. cerevisiae deletion strains, locus YLR027C, strain aat2, active compounds read low 0.982 | S. cerevisiae deletion strains, locus YLR039C, strain RIC1, active compounds read low 0.986 | S. cerevisiae deletion strains, locus YLR058C, strain SHM2, active compounds read low 0.987 | S. cerevisiae deletion strains, locus YLR102C, strain apc9, active compounds read low 0.992 | S. cerevisiae deletion strains, locus YLR113W, strain HOG1, active compounds read low 1.09 | S. cerevisiae deletion strains, locus YLR221C, strain rsa3, active compounds read low 0.991 | S. cerevisiae deletion strains, locus YLR258W, strain gsy2, active compounds read low 1.01 | S. cerevisiae deletion strains, locus YLR262C, strain YPT6 (second series), active compounds read low 0.983 | S. cerevisiae deletion strains, locus YLR262C, strain YPT6, active compounds read low 0.945 | S. cerevisiae deletion strains, locus YLR268W, strain sec22, active compounds read low 0.981 | S. cerevisiae deletion strains, locus YLR320W, strain mms22, active compounds read low 1.01 | S. cerevisiae deletion strains, locus YLR330W, strain CHS5, active compounds read low 0.982 | S. cerevisiae deletion strains, locus YLR342W, strain FKS1 (second series), active compounds read low 0.959 | S. cerevisiae deletion strains, locus YLR342W, strain FKS1, active compounds read low 0.973 | S. cerevisiae deletion strains, locus YLR357W, strain rsc2, active compounds read low 0.965 | S. cerevisiae deletion strains, locus YLR370C, strain arc18, active compounds read low 1 | S. cerevisiae deletion strains, locus YLR371W, strain rom2, active compounds read low 0.987 | S. cerevisiae deletion strains, locus YLR384C, strain iki3, active compounds read low 0.984 | S. cerevisiae deletion strains, locus YLR418C, strain cdc73, active compounds read low 0.972 | S. cerevisiae deletion strains, locus YML016C, strain PPZ1, active compounds read low 0.982 | S. cerevisiae deletion strains, locus YML032C, strain rad52, active compounds read low 0.989 | S. cerevisiae deletion strains, locus YML120C, strain ndi1, active compounds read low 0.986 | S. cerevisiae deletion strains, locus YML124C, strain tub3, active compounds read low 0.982 | S. cerevisiae deletion strains, locus YMR058W, strain fet3, active compounds read low 0.998 | S. cerevisiae deletion strains, locus YMR078C, strain ctf18, active compounds read low 0.989 | S. cerevisiae deletion strains, locus YMR125W, strain sto1, active compounds read low 0.971 | S. cerevisiae deletion strains, locus YMR129W, active compounds read low 1.01 | S. cerevisiae deletion strains, locus YMR205C, strain PFK2, active compounds read low 1 | S. cerevisiae deletion strains, locus YMR223W, strain ubp8, active compounds read low 0.974 | S. cerevisiae deletion strains, locus YMR231W, strain pep5, active compounds read low 1 | S. cerevisiae deletion strains, locus YMR307W, strain GAS1, active compounds read low 0.883 | S. cerevisiae deletion strains, locus YNL067W, strain RPL9B, active compounds read low 1.02 | S. cerevisiae deletion strains, locus YNL071W, strain lat1, active compounds read low 1.01 | S. cerevisiae deletion strains, locus YNL153C, strain GIM3, active compounds read low 1.04 | S. cerevisiae deletion strains, locus YNL183C, strain NPR1, active compounds read low 0.999 | S. cerevisiae deletion strains, locus YNL209W, strain ssb2, active compounds read low 1.01 | S. cerevisiae deletion strains, locus YNL233W, strain BNI4, active compounds read low 1.01 | S. cerevisiae deletion strains, locus YNL248C, strain rpa49, active compounds read low 0.987 | S. cerevisiae deletion strains, locus YNL250W, strain rad50, active compounds read low 0.975 | S. cerevisiae deletion strains, locus YNL271C, strain bni1, active compounds read low 0.985 | S. cerevisiae deletion strains, locus YNL298W, strain CLA4, active compounds read low 0.988 | S. cerevisiae deletion strains, locus YNL307C, strain MCK1, active compounds read low 0.987 | S. cerevisiae deletion strains, locus YNL322C, strain KRE1 (second series), active compounds read low 0.994 | S. cerevisiae deletion strains, locus YNL322C, strain KRE1, active compounds read low 0.993 | S. cerevisiae deletion strains, locus YNR049C, strain mso1, active compounds read low 0.986 | S. cerevisiae deletion strains, locus YNR052C, strain pop2, active compounds read low 0.991 | S. cerevisiae deletion strains, locus YOL006C, strain TOP1, active compounds read low 1.02 | S. cerevisiae deletion strains, locus YOL012C, strain htz1 1.88 | S. cerevisiae deletion strains, locus YOL147C, strain pex11, active compounds read low 0.983 | S. cerevisiae deletion strains, locus YOR001W, strain rrp6, active compounds read low 0.985 | S. cerevisiae deletion strains, locus YOR061W, strain CKA2, active compounds read low 0.985 | S. cerevisiae deletion strains, locus YOR069W, strain VPS5, active compounds read low 0.987 | S. cerevisiae deletion strains, locus YOR070C, strain gyp1, active compounds read low 1.01 | S. cerevisiae deletion strains, locus YOR080W, strain dia2, active compounds read low 0.982 | S. cerevisiae deletion strains, locus YOR083W, strain WHI5, active compounds read low 0.985 | S. cerevisiae deletion strains, locus YOR106W, strain vam3, active compounds read low 0.992 | S. cerevisiae deletion strains, locus YOR136W, strain idh2, active compounds read low 0.998 | S. cerevisiae deletion strains, locus YOR144C, strain elg1, active compounds read low 0.991 | S. cerevisiae deletion strains, locus YOR184W, strain ser1, active compounds read low 0.98 | S. cerevisiae deletion strains, locus YOR231W, strain MKK1, active compounds read low 1.09 | S. cerevisiae deletion strains, locus YOR265W, strain rbl2, active compounds read low 1 | S. cerevisiae deletion strains, locus YOR270C, strain vph1, active compounds read low 0.93 | S. cerevisiae deletion strains, locus YOR290C, strain snf2, active compounds read low 0.998 | S. cerevisiae deletion strains, locus YOR316C, strain cot1, active compounds read low 0.994 | S. cerevisiae deletion strains, locus YPL051W, strain arl3, active compounds read low 0.987 | S. cerevisiae deletion strains, locus YPL055C, strain LGE1, active compounds read low 1.06 | S. cerevisiae deletion strains, locus YPL078C, strain atp4, active compounds read low 0.962 | S. cerevisiae deletion strains, locus YPL106C, strain sse1, active compounds read low 1.02 | S. cerevisiae deletion strains, locus YPL240C, strain hsp82, active compounds read low 0.987 | S. cerevisiae deletion strains, locus YPL241C, strain CIN2, active compounds read low 0.991 | S. cerevisiae deletion strains, locus YPL256C, strain CLN2, active compounds read low 1.07 | S. cerevisiae deletion strains, locus YPR119W, strain clb2, active compounds read low 0.995 | S. cerevisiae deletion strains, locus YPR141C, strain kar3, active compounds read low 0.98 | S. cerevisiae deletion strains, locus YPR163C, strain tif3, active compounds read low 0.987 | S. cerevisiae deletion strains, locus YPR167C, strain met16, active compounds read low 0.981 | S. cerevisiae deletion strains, strain wtn01, active compounds read low 0.981 | S. cerevisiae strains, strain wild type, active compounds read low 0.995
